In PubChem BioAssay AID1159580 (chemical genetic matrix, 2015):
Where “and” joins values, the source holds several entries; their conditions need not be identical. Equal entries are not always repeated. In all, about 5,500 compounds went through this assay and about 2,000 (36%) were called active. Inconclusive results (about 18%) are left out. No stated cut-off is given here; in the data, active means normalized growth mostly below about 0.91 (no sharp cut-off); inconclusive means no clear call, values can overlap the other calls; inactive means mostly above about 0.92. The list shows a part of the results.

Experiment: chemical genetic growth profiling, strain panel (AID 1159580);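 further: tested at 20 µM; growth read once vehicle control cultures reached saturation at 30 °C; 1 = growth at the plate median or of vehicle wells; lower values mean less growth of the strain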
Details: S. cerevisiae deletion strains, growth OD

Measured: normalized growth

N#C/C(=C\c1ccc(O)cc1)C(=O)O
inactive: locus YAL013W, strain DEP1, active compounds read low 0.988 | locus YAL021C, strain ccr4, active compounds read low 0.979 | locus YAL026C, strain drs2, active compounds read low 1 | locus YAL030W, strain snc1, active compounds read low 1.01 | locus YBL061C, strain skt5, active compounds read low 1.01 | locus YBR009C, strain hhf1, active compounds read low 1.02 | locus YBR021W, strain FUR4, active compounds read low 1.02 | locus YBR023C, strain chs3, active compounds read low 1 | locus YBR171W, strain sec66, active compounds read low 0.991 | locus YBR229C, strain ROT2, active compounds read low 0.956 | locus YBR231C, strain swc5, active compounds read low 1.01 | locus YBR279W, strain paf1, active compounds read low 1 | locus YCL011C, strain gbp2, active compounds read low 0.987 | locus YCL016C, strain dcc1, active compounds read low 1.01 | locus YCL029C, strain bik1, active compounds read low 0.997 | locus YCL061C, strain MRC1, active compounds read low 0.993 | locus YCL069W, strain vba3, active compounds read low 0.996 | locus YCR088W, strain abp1, active compounds read low 0.987 | locus YDL005C, strain med2, active compounds read low 0.997 | locus YDL035C, strain GPR1, active compounds read low 0.994 | locus YDL040C, strain nat1, active compounds read low 1 | locus YDL074C, strain BRE1, active compounds read low 0.966 | locus YDL101C, strain DUN1, active compounds read low 0.951 | locus YDL134C, strain PPH21, active compounds read low 0.987 | locus YDL185W, strain tfp1, active compounds read low 0.976 | locus YDL192W, strain arf1, active compounds read low 0.993 | locus YDR001C, strain nth1, active compounds read low 0.996 | locus YDR069C, strain doa4, active compounds read low 1 | locus YDR101C, strain arx1, active compounds read low 1.01 | locus YDR137W, strain rgp1, active compounds read low 0.992 | locus YDR150W, strain NUM1, active compounds read low 0.981 | locus YDR159W, strain sac3, active compounds read low 1.01 | locus YDR162C, strain NBP2, active compounds read low 0.937 | locus YDR195W, strain ref2 0.988 | locus YDR297W, strain sur2, active compounds read low 0.997 | locus YDR318W, strain mcm21, active compounds read low 1.04 | locus YDR334W, strain swr1, active compounds read low 0.961 | locus YDR335W, strain msn5, active compounds read low 1 | locus YDR388W, active compounds read low 1.01 | locus YDR392W, strain spt3, active compounds read low 0.972 | locus YDR502C, strain sam2, active compounds read low 0.987 | locus YEL003W, strain gim4, active compounds read low 0.989 | locus YEL037C, strain rad23, active compounds read low 0.986 | locus YEL061C, strain CIN8 (second series), active compounds read low 0.984 | locus YEL061C, strain CIN8, active compounds read low 0.984 | locus YER015W, strain faa2, active compounds read low 1 | locus YER016W, strain bim1, active compounds read low 1.01 | locus YER110C, active compounds read low 0.999 | locus YER111C, strain swi4, active compounds read low 0.999 | locus YER155C, strain BEM2 (second series), active compounds read low 1.01 | locus YER155C, strain BEM2, active compounds read low 0.987 | locus YER167W, strain BCK2, active compounds read low 1.01 | locus YFR010W, strain ubp6, active compounds read low 0.983 | locus YGL078C, strain dbp3, active compounds read low 0.985 | locus YGL086W, strain mad1, active compounds read low 1.02 | locus YGL167C, strain pmr1, active compounds read low 1.01 | locus YGL173C, strain kem1, active compounds read low 1 | locus YGL227W, strain vid30, active compounds read low 0.998 | locus YGL240W, strain doc1, active compounds read low 1.03 | locus YGL248W, strain PDE1, active compounds read low 0.976 | locus YGL253W, strain hxk2, active compounds read low 0.999 | locus YGR078C, strain PAC10, active compounds read low 0.97 | locus YGR135W, strain pre9, active compounds read low 0.988 | locus YGR229C, strain SMI1, active compounds read low 0.996 | locus YGR252W, strain gcn5, active compounds read low 1.09 | locus YHR013C, strain ard1, active compounds read low 1.02 | locus YHR027C, strain rpn1, active compounds read low 0.99 | locus YHR030C, strain SLT2, active compounds read low 0.997 and 1.06 | locus YHR079C, strain IRE1 (second series), active compounds read low 1 | locus YHR079C, strain IRE1, active compounds read low 1.07 | locus YHR094C, strain hxt1, active compounds read low 0.998 | locus YHR129C, strain ARP1, active compounds read low 0.986 | locus YHR142W, strain chs7, active compounds read low 0.954 | locus YHR200W, strain rpn10, active compounds read low 0.996 | locus YIL066C, strain RNR3, active compounds read low 0.981 | locus YIL073C, strain SPO22, active compounds read low 1.1 | locus YIL125W, strain kgd1, active compounds read low 0.997 | locus YIR030C, strain dcg1, active compounds read low 0.988 | locus YJL092W, strain hpr5, active compounds read low 0.979 | locus YJL095W, strain BCK1 (second series), active compounds read low 1 | locus YJL095W, strain BCK1, active compounds read low 0.979 and 1.08 | locus YJL115W, strain asf1, active compounds read low 0.988 | locus YJL129C, strain trk1, active compounds read low 0.98 | locus YJL134W, strain LCB3, active compounds read low 0.983 | locus YJL154C, strain vps35, active compounds read low 0.975 | locus YJL164C, strain tpk1, active compounds read low 1 | locus YJL166W, strain qcr8, active compounds read low 1.01 | locus YJL168C, strain set2, active compounds read low 0.992 | locus YJL187C, strain SWE1 (second series), active compounds read low 0.96 | locus YJL187C, strain SWE1, active compounds read low 1 | locus YJR043C, strain POL32, active compounds read low 1.04 | locus YJR066W, strain TOR1, active compounds read low 0.992
